# Experimental data taken from PubChem BioAssay (NCATS).
# Records with an inconclusive call do not appear. A number with no mark means an inactive call. Active and inactive are the calls of the source. Unless noted, the call rests on the fitted dose curve; in most records, active means well fitted curve in the direction sought with a large enough effect; inconclusive means small, poorly fitted or top-dose-only effect, or another doubt; inactive means no such curve, though single readings can be large; an effect the other way counts as inactive or inconclusive.
# System: not listed separately
# Assay: qHTS Assay for Identification of Small Molecule Inducers of Hypoxia Response (AID 2120; active means well fitted curve in the direction sought with a large enough effect in the signal ratio, with a control signal flat, not every such curve was filed as active; the % refers to the signal ratio; further: 0% is about no effect)
# Conditions: hypoxia response reporter cells, beta-lactamase ratio readout; series mostly up to 104 µM; activation: at the top concentration
# How it was run: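 Read-out: CCF4 FRET emission ratio 460nm/530nm (excitation 405nm), converted to %Activity, with AC50 fitted across a compound titration. ME-180 cells carried an HRE-driven beta-lactamase reporter; compound exposure 17 h, 37 degrees C.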
SMILES,activation,outcome
CCCCCCCCc1ccc(O)cc1,3.59%,–
Nc1ccc(Cl)cc1,0.725%,–
CCOP(=O)(NC(C)C)Oc1ccc(SC)c(C)c1 (configuration not stated),3.1%,–
O=C(O)COc1ccccc1,0.858%,–
c1cc2ccc3cccc4ccc(c1)c2c34,0.911%,–
CCCCC(CC)COC(=O)c1ccccc1C(=O)OCC(CC)CCCC (configuration not stated),0.205%,–
C=CC(=O)NCNC(=O)C=C,0.107%,–
COC(C)(C)CCCC(C)C/C=C/C(C)=C/C(=O)OC(C)C (configuration not stated),-0.058%,–
CC(C)(O)C(=O)Nc1ccc([N+](=O)[O-])c(C(F)(F)F)c1,1.55%,–
O=[N+]([O-])c1c2ccccc2cc2ccccc12,2.68%,–
C1CCC(NC2CCCCC2)CC1,–,inactive
Nc1ccc([N+](=O)[O-])cc1,-0.906%,–
OCCCBr,0.609%,–

# System: not listed separately
# Assay: Cytometric Cell-Based qHTS for Inhibitors of the mTORC1 Signaling Pathway in MEF (Tsc2-/-, p53-/-) Cells (AID 2660);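 further: Tsc2 and p53 null MEFs carrying empty vector with compound for 24 h; percent of cells above a phospho-rpS6 to PI ratio cutoff in each well; plate controls were DMSO for no effect and rapamycin for full effect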
# Conditions: mTORC1 pathway cytometry; series mostly up to 38.3 µM; activity change, negative = inhibition: at the top concentration
# How it was run: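 Readout: Alexa-488 phospho-rpS6 (Ser235/236) intensity divided by PI intensity, thresholded against 7.5 nM rapamycin wells and reported as % positive cells. PI cell count served as the viability measure. Compound exposure was 24 hrs at 37 degree Celsius.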
row,SMILES,"activity change, negative = inhibition"
1,COC(=O)[C@@H](N)CCCN=C(N)N[N+](=O)[O-],-1.73%
2,O=C(N[C@H]1CN2CCC1CC2)c1ccc(Cl)cc1,8.63%
3,c1ccc(C2(c3ccccc3)CC2C2=NCCN2)cc1 (configuration not stated),-6.59%
4,CC[C@@H](C(N)=O)N1CCCC1=O,-3%

# System: not listed separately
# Assay: High Content Imaging Cell-Based qHTS for Inhibitors of the mTORC1 Signaling Pathway in MEF (Tsc2-/-, p53-/-) Cells (AID 2666);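 further: percent of cells scored positive for phospho-rpS6 Ser235/236 immunostaining by imaging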; further: potency means the concentration at half of the fitted maximal effect
# Conditions: series mostly up to 38.3 µM
# How it was run: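 MEF Tsc2-/- p53-/- (empty vector), DMEM/10% FBS; cpd 24 h 37 °C; PFA fix, Alexa-488 p-rpS6 S235/236 Ab, Hoechst; imaged; rapamycin-defined inhibition; % positive cells/well.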
SMILES,outcome,Potency
COC(=O)[C@@H](N)CCCN=C(N)N[N+](=O)[O-],inactive,–
C/C=C(/C)C(=O)O[C@H]1C(C)=C2[C@H]([C@@H]1OC(=O)CCCCCCC)[C@@](C)(OC(C)=O)C[C@H](OC(=O)CCC)[C@@]1(O)[C@H]2OC(=O)[C@@]1(C)O,–,26.1 nM (active)
O=C(N[C@H]1CN2CCC1CC2)c1ccc(Cl)cc1,inactive,–
c1ccc(C2(c3ccccc3)CC2C2=NCCN2)cc1 (configuration not stated),inactive,–
CC[C@@H](C(N)=O)N1CCCC1=O,inactive,–

# System: not listed separately
# Assay: High Content Imaging Cell-Based qHTS for Inhibitors of the mTORC1 Signaling Pathway in MEF Cells (AID 2667); further: potency means the concentration at half of the fitted maximal effect;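 on activity change, negative = inhibition: Tsc2-/- p53-/- MEFs stably re-expressing wild-type Tsc2 exposed 24 h; plate controls were DMSO wells for no effect and rapamycin control wells for full effect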
# Conditions: series mostly up to 38.3 µM; activity change, negative = inhibition: at the top concentration
# How it was run: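 Read-out is the share of phospho-rpS6-positive cells per well, from Hoechst-normalized Alexa-488 Ser235/236 staining imaged on IN Cell. Cells: WT Tsc2-expressing Tsc2-/-, p53-/- MEFs exposed to compound for 24 hrs.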
SMILES,"activity change, negative = inhibition",Potency
COC(=O)[C@@H](N)CCCN=C(N)N[N+](=O)[O-],-100%,–
C/C=C(/C)C(=O)O[C@H]1C(C)=C2[C@H]([C@@H]1OC(=O)CCCCCCC)[C@@](C)(OC(C)=O)C[C@H](OC(=O)CCC)[C@@]1(O)[C@H]2OC(=O)[C@@]1(C)O,–,3.7 nM (active)
O=C(N[C@H]1CN2CCC1CC2)c1ccc(Cl)cc1,-100%,–
c1ccc(C2(c3ccccc3)CC2C2=NCCN2)cc1 (configuration not stated),-100%,–
CC[C@@H](C(N)=O)N1CCCC1=O,-100%,–

# System: not listed separately
# Assay: Cytometry Cell-Based qHTS for Inhibitors of the mTORC1 Signaling Pathway in MEF cells (AID 2668); further: potency means the concentration at half of the fitted maximal effect;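 on activity change, negative = inhibition: Tsc2-/- p53-/- mouse embryonic fibroblasts stably re-expressing wild-type Tsc2; percent cells positive for phospho-rpS6 Ser235/236 relative to propidium iodide stain; plate controls were DMSO wells for no effect and 7.5 nM rapamycin control wells for full effect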
# Conditions: mTORC1 pathway readout; series mostly up to 38.3 µM; activity change, negative = inhibition: at the top concentration
# How it was run: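 Phospho-rpS6 (Ser235/236) immunofluorescence over PI signal, scored as % positive cells using thresholds from 7.5 nM rapamycin and DMSO wells, after 24 h compound exposure of WT-Tsc2-rescued Tsc2-/-, p53-/- MEFs. PI cell count recorded for viability.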
SMILES,"activity change, negative = inhibition",Potency
COC(=O)[C@@H](N)CCCN=C(N)N[N+](=O)[O-],2.65%,–
C/C=C(/C)C(=O)O[C@H]1C(C)=C2[C@H]([C@@H]1OC(=O)CCCCCCC)[C@@](C)(OC(C)=O)C[C@H](OC(=O)CCC)[C@@]1(O)[C@H]2OC(=O)[C@@]1(C)O,–,8.3 nM (active)
O=C(N[C@H]1CN2CCC1CC2)c1ccc(Cl)cc1,-5.25%,–
c1ccc(C2(c3ccccc3)CC2C2=NCCN2)cc1 (configuration not stated),4.14%,–
CC[C@@H](C(N)=O)N1CCCC1=O,6.88%,–

# System: not listed separately
# Assay: Validation screen for inhibitors of Lassa infection (AID 463096; calls by dose curve; further: on the % scale 0 is the no-effect control and ±100 the full control effect)
# Conditions: Lassa virus infection, cell-based; series mostly up to 46.1 µM; activity change, negative = inhibition: at the top concentration
SMILES,"activity change, negative = inhibition",Potency
NCCS,-21.7%,–
CCN1CCc2nc(N)oc2CC1,-5.31%,–
CC(C)(C)NCC(O)c1ccc(O)c(CO)c1 (configuration not stated),–,inactive
CC(=O)Oc1ccccc1C(=O)O,14.3%,–
CC(C[N+](C)(C)C)OC(N)=O (configuration not stated),-10.3%,–
CCn1cc(C(=O)O)c(=O)c2cc3c(cc21)OCO3,-5.22%,–
NCCCC(N)(C(=O)O)C(F)F (configuration not stated),-14.6%,–
C[C@@H](N)C1CCC(C(=O)Nc2ccncc2)CC1 (some centres not stated),11.5%,–
CCc1c(C)[nH]c2c1C(=O)C(CN1CCOCC1)CC2 (configuration not stated),-16.7%,–
CC1=C(/C=C/C(C)=C/C=C/C(C)=C/C(=O)O)C(C)(C)CCC1,23.7%,–
CC(C)C[C@H](NC(=O)[C@@H](O)[C@H](N)Cc1ccccc1)C(=O)O,5.66%,–
CC(C)c1ccc2c(c1)c(SC(C)(C)C)c(CC(C)(C)C(=O)O)n2Cc1ccc(Cl)cc1,-8.94%,–
CC(C)(Sc1ccc(CCN(CCCCC2CCCCC2)C(=O)NC2CCCCC2)cc1)C(=O)O,-4.87%,–
CS(=O)(=O)Nc1ccc([N+](=O)[O-])cc1Oc1ccccc1,-22.2%,–
CCN(CC)CCNC(=O)c1ccc(NC(C)=O)cc1,44%,–

# Biological target: Ubiquitin carboxyl-terminal hydrolase 2 (Homo sapiens) (UniProt O75604)
# Sequence (O75604 whole entry, looked up): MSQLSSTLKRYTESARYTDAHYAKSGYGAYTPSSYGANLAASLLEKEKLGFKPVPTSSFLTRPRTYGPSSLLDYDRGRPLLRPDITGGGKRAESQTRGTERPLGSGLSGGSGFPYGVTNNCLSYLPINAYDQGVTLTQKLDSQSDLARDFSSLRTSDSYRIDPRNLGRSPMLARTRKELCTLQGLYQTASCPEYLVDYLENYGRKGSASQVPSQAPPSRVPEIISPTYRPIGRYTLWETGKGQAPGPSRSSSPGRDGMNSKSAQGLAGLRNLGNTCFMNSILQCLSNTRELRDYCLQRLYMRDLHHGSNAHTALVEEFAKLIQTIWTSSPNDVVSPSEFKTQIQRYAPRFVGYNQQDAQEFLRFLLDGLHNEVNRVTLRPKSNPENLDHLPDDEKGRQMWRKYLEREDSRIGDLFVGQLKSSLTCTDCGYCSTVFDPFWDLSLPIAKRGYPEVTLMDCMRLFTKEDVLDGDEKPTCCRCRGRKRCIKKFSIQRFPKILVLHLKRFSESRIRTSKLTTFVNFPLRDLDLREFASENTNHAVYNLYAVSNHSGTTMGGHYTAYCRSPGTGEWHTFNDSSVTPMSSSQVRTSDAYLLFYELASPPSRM
# Assay: qHTS Validation Assay for Inhibitors of Ubiquitin-specific Protease USP2a Using CHOP2 as the Reporter (AID 463106);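 further: plate controls were DMSO for no effect and full inhibition by NEM for full effect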
# Conditions: USP2a cleavage of CHOP2 reporter, enzymatic; series mostly up to 38.3 µM; activity, negative = inhibition: at the top concentration
# How it was run: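 Fluorescence read-out at Ex 485nm/Em 531nm after 60min RT, following addition of 25nM Ub-CHOP2 plus 25nM reporter substrate to USP2 core (10nM) pretreated 30min with compound. Data normalized to NEM full inhibition; concentration-response curves fitted.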
row,SMILES,"activity, negative = inhibition"
1,COC(=O)[C@@H](N)CCCN=C(N)N[N+](=O)[O-],-0.627%
2,C/C=C(/C)C(=O)O[C@H]1C(C)=C2[C@H]([C@@H]1OC(=O)CCCCCCC)[C@@](C)(OC(C)=O)C[C@H](OC(=O)CCC)[C@@]1(O)[C@H]2OC(=O)[C@@]1(C)O,-29.6%
3,O=C(N[C@H]1CN2CCC1CC2)c1ccc(Cl)cc1,2.14%
4,c1ccc(C2(c3ccccc3)CC2C2=NCCN2)cc1 (configuration not stated),0.0996%
5,CC[C@@H](C(N)=O)N1CCCC1=O,0.333%
